TDP1 inh = qHTS Assay for Inhibitors of Tyrosyl-DNA Phosphodiesterase (TDP1); hit rate 0.28% among 350,000; recombinant TDP1, AlphaScreen DNA substrate cleavage; Potency, µM (titrated, usually from 130 µM), for the others: at the top dose activity change, negative = inhibition, hits mostly inhibitors; further: potency means the concentration at half of the fitted maximal effect; nearly all actives have a fitted effect of over 40% in size
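Signal: AlphaScreen proximity between streptavidin donor and anti-FITC acceptor beads on intact substrate. Reaction: Tdp1 1 nM, substrate 15 nM final, 5 min RT after 15 min compound preincubation.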
TDP1 cell noCPT = qHTS for Inhibitors of human tyrosyl-DNA phosphodiesterase 1 (TDP1): qHTS in cells in absence of CPT | hit rate 15% among 420,000 | DT40 Tdp1-/- hTDP1 cells, no CPT, ATP luminescence, 48 h | Potency, µM (series often up to 46.2 µM), without a hit: at the top dose activity change, negative = growth inhibition, most hits filed as inhibitors; further: potency means the concentration at half of the fitted maximal effect; nearly all actives have a fitted effect of over 55% in size
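A cellular qHTS used chicken DT40 cells lacking endogenous Tdp1 but carrying stably transfected human TDP1. Compounds were applied without camptothecin, and cell growth kinetics were judged by ATP-dependent luminescence after ≥48 hr.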
IL1B secr inh = qHTS for Inhibitors of Inflammasome Signaling: IL-1-beta AlphaLISA Primary Screen; THP-1 LPS/ATP IL-1B secretion, AlphaLISA, 16 h; active compounds read low; activity change, % at 57.5 µM; hit rate 4.7% among 360,000; in the data active means activity change below about -50%; inconclusive means mostly about -30% to -49%
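Secreted IL-1B measured by AlphaLISA bead assay after 16 h compound exposure of THP-1 cells; compounds (final up to 57.5 uM) added 1 h before LPS (250 ng/mL) and ATP (1.25 mM) stimulation; lower signal means less secretion.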
DT40 TDP1 CPT = qHTS for Inhibitors of human tyrosyl-DNA phosphodiesterase 1 (TDP1): qHTS in cells in presence of CPT; Potency, µM (doses to about 46.2 µM), for the others: at the top dose activity change, negative = growth inhibition, most hits filed as inhibitors; chicken DT40 Tdp1-/-;hTDP1 cells + 20 nM CPT, ATP luminescence, 48 h; hit rate 12% among 420,000; AID 686979, 2013; further: potency means the concentration at half of the fitted maximal effect; nearly all actives have a fitted effect of over 55% in size
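Chicken DT40 Tdp1-/- cells complemented with human TDP1, 400 cells/well, exposed to compounds plus 20 nM camptothecin for at least 48 h at 37 C; viability read as ATP content by CellTiter-Glo luminescence.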
Six1-Eya2 inh = qHTS Assay for Inhibitors of the Six1/Eya2 Interaction; Homeobox protein SIX1 (Homo sapiens) + Protein phosphatase EYA2 (Homo sapiens), …; AlphaScreen GST-Six1/His-Eya2 binding, biochemical; active compounds read low; activity change, % (no concentration beside the values); hit rate 0.56% among 360,000; AID 651725, 2012; in the data active means activity change below about -65%; inconclusive means mostly about -30% to -63%
Target sequence (O00167 whole entry, looked up): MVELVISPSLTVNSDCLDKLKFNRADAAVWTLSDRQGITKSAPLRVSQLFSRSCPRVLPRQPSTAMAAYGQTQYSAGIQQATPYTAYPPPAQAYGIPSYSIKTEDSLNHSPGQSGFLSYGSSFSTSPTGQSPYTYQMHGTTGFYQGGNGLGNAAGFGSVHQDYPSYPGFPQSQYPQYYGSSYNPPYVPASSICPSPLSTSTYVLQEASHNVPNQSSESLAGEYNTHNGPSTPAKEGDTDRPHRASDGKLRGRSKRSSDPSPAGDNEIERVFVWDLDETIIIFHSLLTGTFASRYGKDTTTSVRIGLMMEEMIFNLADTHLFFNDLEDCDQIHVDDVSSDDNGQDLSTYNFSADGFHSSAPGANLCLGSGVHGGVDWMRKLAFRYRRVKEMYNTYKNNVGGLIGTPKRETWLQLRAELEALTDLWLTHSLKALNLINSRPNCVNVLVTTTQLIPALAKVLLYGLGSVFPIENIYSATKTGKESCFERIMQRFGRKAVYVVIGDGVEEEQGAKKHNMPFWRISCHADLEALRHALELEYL
Target sequence (Q15475 whole entry, looked up): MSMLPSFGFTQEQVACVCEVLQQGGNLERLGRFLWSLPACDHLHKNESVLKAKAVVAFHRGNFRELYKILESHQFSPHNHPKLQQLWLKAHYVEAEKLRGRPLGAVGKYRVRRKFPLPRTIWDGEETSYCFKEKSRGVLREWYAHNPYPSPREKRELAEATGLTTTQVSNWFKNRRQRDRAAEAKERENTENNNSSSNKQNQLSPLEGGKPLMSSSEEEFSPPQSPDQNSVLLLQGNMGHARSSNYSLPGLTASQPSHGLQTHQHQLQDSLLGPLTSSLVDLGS
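Homogeneous AlphaScreen proximity assay pairing GST-Six1 with His-tagged Eya2 (added as 5X mix: 250 nM and 500 nM) in 50 mM Tris pH 8.0, 300 mM NaCl, 1 mM TCEP. Glutathione donor and nickel acceptor beads; 1 h, 37 °C, dark.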
CtBP-E1A blk = qHTS Assay for Inhibitors of the CtBP/E1A Interaction; CtBP / adenovirus E1A interaction (AlphaScreen); AlphaScreen GST-E1A/His-CtBP binding, 1536-well; active compounds read low; activity change, % (concentration not given with the values); hit rate 0.49% among 340,000; AID 651724, 2012; in the data active means activity change below about -65%; inconclusive means mostly about -30% to -63%
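GST-E1A and His-tagged CtBP (125 nM each as 5X stock) were preincubated with pin-transferred compound for 2 h at 37 °C in the dark, then glutathione donor and nickel acceptor beads were added for 1 h before AlphaScreen reading.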
The depositor's hits bear a star. The list is not random: actives were taken first. Their share in the collection is about 18%. Unless noted, the call rests on the fitted dose curve; in most records, active means well fitted curve in the direction sought with a large enough effect; inconclusive means small, poorly fitted or top-dose-only effect, or another doubt; inactive means no such curve, though single readings can be large; an effect the other way counts as inactive or inconclusive. On the % scale 0 is the no-effect control and ±100 the full control effect.

`COc1ccc(N2CCN(S(=O)(=O)c3ccc4c(c3)CCCN4C(C)=O)CC2)cc1` gave TDP1 inh -1%, TDP1 cell noCPT inconclusive and DT40 TDP1 CPT 16µM*.
Screening Cc1ccc(S(=O)(=O)c2cnc(SCC(=O)Nc3ccc4c(c3)OCCO4)[nH]c2=O)cc1Cl returned TDP1 inh 9%.
Screening CCc1nc2ccc(C(=O)NCCCN3CCCC3=O)cn2c1N(CCC(C)C)CCN(C)C returned TDP1 cell noCPT -5%, IL1B secr inh 0, DT40 TDP1 CPT -22%, Six1-Eya2 inh 9 and CtBP-E1A blk -23.
Screening Cc1coc(C)c1C(=O)CC1(O)C(=O)Nc2cc(Cl)cc(Cl)c21 (stereo not drawn) returned TDP1 inh 4%, TDP1 cell noCPT -14%, IL1B secr inh -10, DT40 TDP1 CPT -16%, Six1-Eya2 inh -8 and CtBP-E1A blk -4.
For COc1cc2oc3ccccc3c2cc1N(CC(=O)N(C)C)S(=O)(=O)c1ccccc1 the results were TDP1 inh 3%, TDP1 cell noCPT inconclusive, IL1B secr inh 10, DT40 TDP1 CPT -61%, Six1-Eya2 inh 17 and CtBP-E1A blk 0.
For CCOC(=O)c1ccc(NC(=O)CCc2c(C)nc3c(c(C)nn3-c3ccccc3)c2C)cc1 the results were TDP1 inh 3%, TDP1 cell noCPT 10µM* and DT40 TDP1 CPT 16µM*.
`COc1ccc(-n2c(C)cc(C(=O)CN3C(=O)NC4(CCCc5sccc54)C3=O)c2C)cc1` (stereo not drawn) gave TDP1 inh 1%, TDP1 cell noCPT 21µM*, IL1B secr inh -5, DT40 TDP1 CPT 16µM* and Six1-Eya2 inh -1.
For N=c1ccn(Cc2cccc(F)c2)cc1 the results were TDP1 inh -1%, TDP1 cell noCPT 18µM*, IL1B secr inh 15, DT40 TDP1 CPT inconclusive, Six1-Eya2 inh 8 and CtBP-E1A blk 9.
CCc1cc2c(C)ccc(C)c2nc1SCC(=O)Nc1c(C)[nH]c(=O)[nH]c1=O was read as TDP1 inh -3%, TDP1 cell noCPT inconclusive, IL1B secr inh -5, DT40 TDP1 CPT 21µM*, Six1-Eya2 inh 2 and CtBP-E1A blk 10.
For O=c1cn[nH]c2ccc(Br)cc12 the results were TDP1 cell noCPT -17%, IL1B secr inh 26, DT40 TDP1 CPT -4%, Six1-Eya2 inh 1 and CtBP-E1A blk 11.
O=C(NCCCN1CCN(c2ccccc2)CC1)c1ccc2nc(CCc3ccccc3)oc2c1 was read as TDP1 inh 8%, TDP1 cell noCPT 4.6µM* and DT40 TDP1 CPT 3.7µM*.
For COc1ccc(C(=O)NCCc2sc(-c3cccc(F)c3)nc2C)cc1 the results were TDP1 inh -1%, TDP1 cell noCPT 16µM* and DT40 TDP1 CPT 23µM*.
Screening COc1ccc(/C=C(/C#N)S(=O)(=O)c2ccc(C)cc2)cc1 returned TDP1 inh 7%, TDP1 cell noCPT -13%, IL1B secr inh 3, DT40 TDP1 CPT 0%, Six1-Eya2 inh 1 and CtBP-E1A blk -1.
`NS(=O)(=O)c1ccc(Oc2ccc(S(N)(=O)=O)cc2)cc1` gave TDP1 inh 1%, TDP1 cell noCPT -9%, IL1B secr inh 26, DT40 TDP1 CPT -27%, Six1-Eya2 inh 7 and CtBP-E1A blk 3.
For Cn1cccc1CNC(=S)Nc1cc(F)cc(F)c1 the results were TDP1 inh 10%, TDP1 cell noCPT -1%, IL1B secr inh 15, DT40 TDP1 CPT 17%, Six1-Eya2 inh 19 and CtBP-E1A blk -1.
For CCOC(=O)c1c(C)c(C(=O)Nc2cc(OC)ccc2OC)c(C)n1CC the results were TDP1 inh 10%, TDP1 cell noCPT 18µM*, IL1B secr inh -2, DT40 TDP1 CPT 6.5µM*, Six1-Eya2 inh inconclusive and CtBP-E1A blk -30.
O=c1c2c(nc3n1CCCCC3)-c1ccccc1CC21CCCCC1 was read as TDP1 inh 0%, TDP1 cell noCPT inconclusive, IL1B secr inh 20, DT40 TDP1 CPT inconclusive, Six1-Eya2 inh -1 and CtBP-E1A blk 6.
For CCc1cc2c3c([nH]c2cc1S(=O)(=O)N1CCC2(CC1)OCCO2)CCCC3=O the results were TDP1 inh -4%, TDP1 cell noCPT 16µM*, IL1B secr inh -16, DT40 TDP1 CPT 23µM*, Six1-Eya2 inh -3 and CtBP-E1A blk -7.
Brc1c(Br)c(Br)c2[nH]cnc2c1Br was read as TDP1 inh 9%.
`CN(CCC1CCOCC1)C(=O)C1CCC(=O)N(CCc2cccc(F)c2)C1` (stereo not drawn) gave TDP1 inh 4%, TDP1 cell noCPT -9%, IL1B secr inh 15, DT40 TDP1 CPT -1%, Six1-Eya2 inh 3 and CtBP-E1A blk 15.
For CCCCN(C(=O)C1CCCO1)c1c(N)n(CCC)c(=O)[nH]c1=O (stereo not drawn) the results were TDP1 inh 0%, TDP1 cell noCPT 11%, IL1B secr inh 13, DT40 TDP1 CPT 2%, Six1-Eya2 inh 3 and CtBP-E1A blk 13.
Screening COC(=O)c1c(C)oc2ccc(N(C(=O)Oc3ccccc3)S(=O)(=O)c3ccc(Cl)c([N+](=O)[O-])c3)cc12 returned TDP1 inh 2%, TDP1 cell noCPT 21µM*, IL1B secr inh -105*, DT40 TDP1 CPT inconclusive, Six1-Eya2 inh -13 and CtBP-E1A blk 1.
Cc1cc(NC(=O)CCN2C(=O)c3ccccc3C2=O)no1 was read as TDP1 inh 7%, TDP1 cell noCPT -8%, IL1B secr inh -4, DT40 TDP1 CPT -9%, Six1-Eya2 inh 1 and CtBP-E1A blk 4.
Screening CN(C)S(=O)(=O)c1ccc(C(=O)Nc2nnc(-c3ccc4c(c3)CCCC4)o2)cc1 returned TDP1 inh 11%, TDP1 cell noCPT 5.2µM*, IL1B secr inh 4, DT40 TDP1 CPT 2.9µM*, Six1-Eya2 inh 4 and CtBP-E1A blk 0.
For COc1ccc(Nc2ncc3c(n2)CC(c2ccc(C)cc2)CC3=O)cc1 (stereo not drawn) the results were TDP1 inh 4%, TDP1 cell noCPT 8.2µM*, IL1B secr inh -3, DT40 TDP1 CPT inconclusive, Six1-Eya2 inh 4 and CtBP-E1A blk 0.
For CNC(=S)N1N=C(c2ccc(Br)cc2)CC1c1ccc(Br)cc1 (stereo not drawn) the results were TDP1 inh 2%, TDP1 cell noCPT 12µM*, IL1B secr inh inconclusive, DT40 TDP1 CPT 15µM*, Six1-Eya2 inh -11 and CtBP-E1A blk -6.
